Assay outcomes deposited in PubChem by several laboratories.
Mtb FBA inh: Mtb FBA enzyme inhibitors, primary screen, biochemical, fluorescence, strain H37Rv. Fructose-bisphosphate aldolase (Mycobacterium tuberculosis (strain ATCC 25618 / H37Rv)), …. purified M. tuberculosis FBA, fluorescence read-out. inhibition, % at 1 µM. 360,000 compounds, 2.3% hits. AID 588726, 2011; in the data active means inhibition above about 27%
Anthrax LF inh2: Bacillus anthracis LF protease inhibitors, primary screen, biochemical, multiplex microsphere, MLPCN library | Lethal factor (Bacillus anthracis), P15917 | multiplex microsphere protease cleavage assay | inhibition, % at 10 µM | 360,000 compounds, 0.12% hits
BoNT-A LC inh2: BoNT/A light chain protease inhibitors, primary screen, biochemical, flow cytometry, MLPCN library; 360,000 compounds, 0.17% hits; multiplex microsphere protease substrate cleavage; Botulinum neurotoxin type A light chain protease (Clostridium botulinum A str. ATCC 3502); inhibition, % at 10 µM
Bead autofluor: counter-screen for toxin protease inhibitors: compound fluorescence. compound autofluorescence counterscreen, microsphere flow cytometry; stronger effect = higher value. fluorescence intensity (no concentration beside the values). 360,000 compounds, 3.1% hits. AID 624483; in the data active means fluorescence intensity above about 16000; inconclusive means no clear call, values can overlap the other calls
GDH-TPI counter: GDH-TPI coupling enzyme inhibitors, primary screen, artefact control for M. tuberculosis FBA inhibitor project, biochemical, absorbance, full deck. 360,000 compounds, 1.2% hits. GDH-TPI coupled enzyme counterscreen, NADH absorbance. inhibition, % at 4.8 µM. AID 588335, 2011; in the data active means inhibition above about 30%
BoNT-F LC inh: BoNT/F light chain protease inhibitors, primary screen, biochemical, flow cytometry, MLPCN library; Multiplex microsphere protease cleavage assay; inhibition, % at 10 µM; 360,000 compounds, 0.22% hits; Botulinum neurotoxin type F light chain protease (Clostridium botulinum); in the data active means inhibition above about 35%, passing the limit was not always enough; inconclusive means no clear call, values can overlap the other calls
A number is an active result; - = inactive; ? = inconclusive; . = no result given; + = active, no number. This is a sample that favours compounds with a hit; in the whole collection about 6.6% have one here. Unless noted, no stated cut-off is given here; in the data, active means inhibition above about 30%; inconclusive means no clear call, values can overlap the other calls; inactive means below that.

SMILES | Mtb FBA inh | Anthrax LF inh2 | BoNT-A LC inh2 | Bead autofluor | GDH-TPI counter | BoNT-F LC inh
COc1ccc(CCn2c(C)cc(C(=O)CN3C(=O)C(=O)N(Cc4ccco4)C3=O)c2C)cc1 | - | - | - | - | - | -
O=C(N/N=C/c1ccc(-c2cccc(C(F)(F)F)c2)o1)c1ccccc1O | - | - | - | - | - | -
CCCCNc1cc(C)oc(=O)c1C(C)=O | - | - | - | 21662 | - | -
O=C(c1ccc2c(=O)n(Cc3ccc4c(c3)OCO4)c(=S)[nH]c2c1)N1CCCCC1 | - | - | - | 22165 | - | -
O=C(c1[nH]c(C(F)(F)F)nc1-c1ccccc1)N1CCN(c2cccc(C(F)(F)F)n2)CC1 | - | - | - | - | . | -
COc1cccc(C(C#N)NCCCNC(C#N)c2cccc(OC)c2OC)c1OC (stereo unspecified) | - | - | - | - | - | -
Cc1nnc(SC(C)C(=O)Nc2ccc(S(=O)(=O)N3CCCCCC3)cc2)s1 (stereo unspecified) | - | - | - | 22908 | - | -
C=CCOC(=O)C(C#N)c1nc2ccccc2nc1N1CCN(c2ccccc2OC)CC1 (stereo unspecified) | - | - | - | - | - | -
CCCN(CCC)C(C(=O)Nc1cccc(OC)c1)c1ccccc1 (stereo unspecified) | - | - | - | 22137 | - | -
O=C(c1ccc(Cl)cc1)C1CCN(C(=O)N2CCOCC2)CC1 | - | - | - | 19889 | - | -
CCCNc1nc2nc3ccccn3c(=O)c2cc1C(=O)NCCN1CCOCC1 | 155 | - | - | - | - | -
COc1cc(OC)cc(C(=O)NC2CC(C)(C)NC(C)(C)C2)c1 | + | . | . | . | - | .
CN(C)c1ccc(-n2cccc2/C=C/[N+](=O)[O-])cc1 | - | - | - | - | - | -
N#C/C(=C/c1ccc(F)cc1)c1nc(CCN2C(=O)c3ccccc3C2=O)cs1 | - | - | - | 16963 | - | -
CC(C)(C)c1ccc(OC(=O)Nc2ccc(O)c(C(=O)O)c2)cc1 | 79.9 | - | - | - | - | ?
COc1ccc(C(=O)C2CCCN(Cc3c(O)cccc3OC)C2)cc1OC (stereo unspecified) | - | - | - | - | - | 37
O=C(N/C(=C\c1cccc([N+](=O)[O-])c1)C(=O)N(CCO)CCO)c1ccco1 | - | - | - | - | - | -
COc1ccc(Nc2nnc(SCC3CCCO3)s2)cc1 (stereo unspecified) | - | - | - | - | - | -
CCOC(=O)CN1C(=O)N[C@@H](CCc2ccccc2)[C@H](C(C)=O)[C@H]1C | - | - | - | - | - | -
O=C(CSc1nc(=O)n2ccccc2n1)NCc1ccccc1Cl | - | - | - | - | - | -
CCCCCCC(=O)N/N=C/c1c(O)n(CCCC)c(=S)[nH]c1=O | - | - | - | - | - | -
CNC(=S)N/N=C/c1ccc(C(C)C)cc1 | - | - | - | - | - | -
CO/N=C(\c1ccccc1)c1cccnc1 | - | - | - | - | - | 55.8
CCOc1ccccc1NC(=O)N1CCC2(CC1)OCCO2 | - | - | - | - | - | -
O=C(NN1C(=O)/C(=C/c2cccnc2)SC1=S)C(c1ccccc1)c1ccccc1 | - | - | - | 21106 | - | -
SMILES | Mtb FBA inh | Anthrax LF inh2 | BoNT-A LC inh2 | Bead autofluor | GDH-TPI counter | BoNT-F LC inh
Cc1nc2ccc(NC(=S)NC(C)C)cc2nc1C | - | - | - | 22287 | - | -
CC(C)n1c(-c2ccc(N(C)C)cc2)nc2ccccc21 | 184.6 | - | - | - | - | -
Cn1c(CN2CCCCC2)nc2cc(NC(=O)c3ccccc3Cl)ccc21 | - | - | - | 20760 | - | -
COc1ccc(NS(=O)(=O)c2ccc(-n3nnc4ccccc43)c([N+](=O)[O-])c2)cc1 | - | - | - | 21241 | - | -
Cc1ccc(C(=O)Oc2coc(CSc3nnc(NC(=O)C4CC4)s3)cc2=O)cc1 | - | - | 30 | - | - | -
CC(=O)c1c(C)n(CCc2ccc(Cl)cc2)c2ccc(O)cc12 | - | - | - | - | 52.3 | ?
CC[C@@H](CO)NC(=O)[C@@H]1C=C2c3cccc4[nH]cc(c34)C[C@H]2N(C)C1 | 128.4 | - | - | - | - | -
Cc1ccc(S(=O)(=O)C(CCC(=O)N2CCOCC2)S(=O)(=O)c2ccc(C)cc2)cc1 | - | - | - | 16223 | - | -
O=C(O)CSc1ncnc2nc[nH]c12 | - | - | - | 20292 | - | -
O=C(Nc1ccc(F)cc1)c1cccnc1N1CCCCC1 | - | - | - | 21821 | - | -
O=C(N/N=C/c1ccc(-c2cccc(C(F)(F)F)c2)o1)c1ccccc1Br | - | - | - | - | 54.2 | -
N=c1c(C(=O)NC2CCCC2)cc2c(=O)n3ccccc3nc2n1CCCN1CCOCC1 | 158 | - | - | - | - | -
C/C(=N\NC(=O)C1CC1)c1ccccc1O | - | - | - | - | - | -
Cc1ccc2c(c1)N(Cc1ccccn1)C(=O)C(C)O2 (stereo unspecified) | - | - | - | 24586 | - | -
O=C(c1cnn2c(C(F)(F)F)cc(-c3ccc(Br)cc3)nc12)N1CCOCC1 | - | - | - | - | - | -
Cn1cccc1-c1nc2ccc(NC(=O)c3ccccc3)cc2[nH]1 | - | - | - | - | - | -
Cc1ccc(Cn2c(C(C)Nc3nc(-c4ccc(F)cc4)cs3)nc3cc(C(F)(F)F)ccc32)cc1 (stereo unspecified) | - | - | - | - | - | -
CC1Oc2ccccc2N(CC(=O)Nc2ccccc2F)C1=O (stereo unspecified) | - | - | - | - | - | -
CCOc1ccc(-n2c(SCC(N)=O)nc3sc4c(c3c2=O)CCN(C)C4)cc1 | - | - | - | - | 32 | ?
O=C(NC1CC1)C1CCN(c2ccc(S(=O)(=O)N3CCOCC3)cc2Cl)CC1 | - | - | - | 22681 | - | -
Cn1c(COc2ccccc2)nnc1SCc1nc2ccccc2[nH]1 | - | - | - | - | - | -
O=C(OCC(=O)N1CCOCC1)c1ccccc1O | - | - | - | - | - | -
CN1CCN(c2ccc(S(=O)(=O)N3CCOCC3)cc2NC(=O)CSCc2ccccc2)CC1 | - | - | - | - | - | -
Cc1nnc(C)n1/N=C/c1ccccc1 | - | - | - | - | - | -
Cc1c(CCC(=O)O)c(=O)n2c([nH]c3ccccc32)c1C#N | + | - | - | 20757 | - | -
CCCCCCCCN1C(=O)[C@H](CC(=O)N2CCN(C(=O)C3CC3)CC2)C[C@@]2(C(=O)OCC)CCCC=C12 | . | - | - | - | . | -
CCCOC(=O)CCCN1C(=O)/C(=C2\SC(=S)N(CCCC(=O)OCCC)C2=O)SC1=S | - | - | 81 | - | - | ?
CC(=O)c1cc2c(cc1NC(=O)C1CC1)OCO2 | - | - | - | - | - | -
N#Cc1c(N)n(CCc2ccc(F)cc2)c2nc3ccccc3nc12 | 151.3 | - | - | - | - | -
Cc1ccc(NC(=O)OCc2ccccc2S(C)=O)cc1 (stereo unspecified) | - | - | - | - | - | -
